Reference: the supplement of paper PMC9262897, “Low-cost anti-mycobacterial drug discovery using engineered E. coli” (Nature Communications, 2022)
Where a name gives a salt, the structure may show the parent alone. ± gives the standard deviation of the averaged measurements.

How the values were obtained:
Test in all cases: growth (OD600 after 10 h); higher = more growth (less inhibition)
[1] = tested on: E. coli TESEC Alr+ wild-type control; settings: compound 0.1 mM; raw OD600 reference: median of DMSO wells 0.241, cell-free background 0.041
Description: (§1)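 TESEC Mtb Alr E. coli, or the Alr+ wild-type control, in 384-well plates with Prestwick library compounds at 0.1 mM and 1% DMSO, across arabinose induction levels of 1E3 to 1E7 nM. Growth is read as OD600 after 10 h at 37 °C in triplicate biological replicates.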

E. coli TESEC Mtb Alr [2] = settings: compound 0.1 mM
Description: as §1

E. coli TESEC Mtb Asd = settings: compound 0.1 mM
Description: (§2)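 TESEC E. coli strains in which the native enzyme is deleted and replaced by arabinose-inducible Mtb Asd, DapB, CysH or TrpD, each grown in its selective medium. Strains were screened against the Prestwick library at 0.1 mM and 1% DMSO in 384-well format at low and high arabinose induction. Growth is read as OD600 after 10 h in triplicate.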

E. coli TESEC Mtb DapB = settings: compound 0.1 mM
Description: as §2

E. coli TESEC Mtb Alr [3] = settings: compound 0.1 mM; remark: listed apart in the source
Description: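 TESEC Mtb Alr E. coli (ΔaraC ΔtolC ΔentC Δalr ΔdadX, arabinose-inducible Mtb Alr) or the Alr+ wild-type control strain, grown in defined M9-fructose medium without D-alanine in 96-well plates with Prestwick library compounds at 0.1 mM and 1% DMSO. Low Alr induction is 0.1 µM arabinose and high induction is 10 mM arabinose.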

[4] = arabinose 1000 nM, raw OD600 reference: median of DMSO wells 0.294, cell-free background 0.041
[5] = arabinose 10000 nM, raw OD600 reference: median of DMSO wells 0.264, cell-free background 0.041
[6] = arabinose 100000 nM, raw OD600 reference: median of DMSO wells 0.201, cell-free background 0.041
[7] = arabinose 1000000 nM, raw OD600 reference: median of DMSO wells 0.193, cell-free background 0.041
[8] = arabinose 10000000 nM, raw OD600 reference: median of DMSO wells 0.146, cell-free background 0.041
[9] = arabinose induction (level): High, raw OD600 reference: median of DMSO wells 0.331, cell-free background 0.041
[10] = arabinose induction (level): Low, raw OD600 reference: median of DMSO wells 0.417, cell-free background 0.041
[11] = arabinose induction (level): High, raw OD600 reference: median of DMSO wells […], cell-free background 0.041
[12] = arabinose induction (level): Low, raw OD600 reference: median of DMSO wells 0.227, cell-free background 0.041
[13] = arabinose 100 nM, raw OD600 reference: median of DMSO wells 0.413, cell-free background 0.052
[14] = arabinose 10000000 nM, raw OD600 reference: median of DMSO wells […], cell-free background 0.052

Compound	growth [1]	growth (E. coli TESEC Mtb Alr [2]; [4])	growth (E. coli TESEC Mtb Alr [2]; [5])	growth (E. coli TESEC Mtb Alr [2]; [6])	growth (E. coli TESEC Mtb Alr [2]; [7])	growth (E. coli TESEC Mtb Alr [2]; [8])	growth (E. coli TESEC Mtb Asd; [9])	growth (E. coli TESEC Mtb Asd; [10])	growth (E. coli TESEC Mtb DapB; [11])	growth (E. coli TESEC Mtb DapB; [12])	growth (E. coli TESEC Mtb Alr [3]; [13])	growth (E. coli TESEC Mtb Alr [3]; [14])
C#CCN(C)Cc1ccccc1 [Pargyline hydrochloride]	0.25 ± 0.0048	0.291 ± 0.0091	0.278 ± 0.0057	0.206 ± 0.02	0.19 ± 0.0033	0.142 ± 0.0058	0.34 ± 0.035	0.429 ± 0.047	0.177 ± 0.0081	0.194 ± 0.0055	0.412 ± 0.0092	0.357 ± 0.007
CN(C)CCOC(C)(c1ccccc1)c1ccccn1 (centres undefined) [Doxylamine succinate]	0.236 ± 0.0058	0.288 ± 0.016	0.249 ± 0.0028	0.19 ± 0.025	0.164 ± 0.0088	0.141 ± 0.0072	0.301 ± 0.028	0.374 ± 0.071	0.179 ± 0.019	0.206 ± 0.011	0.41 ± 0.0066	0.353 ± 0.0099
CO/N=C(\C(=O)N[C@@H]1C(=O)N2C(C(=O)OC(C)OC(C)=O)=C(COC(N)=O)CS[C@H]12)c1ccco1 (some centres undefined) [Cefuroxime axetil]	0.148 ± 0.0057	0.115 ± 0.007	0.0663 ± 0.0028	0.124 ± 0.0033	0.166 ± 0.0066	0.158 ± 0.006	0.246 ± 0.023	0.316 ± 0.011	0.196 ± 0.022	0.215 ± 0.057	0.059 ± 0.0076	0.257 ± 0.011
CO[C@H]1/C=C/O[C@@]2(C)Oc3c(C)c(O)c4c(O)c(c(/C=N/N5CCN(C)CC5)c(O)c4c3C2=O)NC(=O)/C(C)=C\C=C\[C@H](C)[C@H](O)[C@@H](C)[C@@H](O)[C@@H](C)[C@H](OC(C)=O)[C@@H]1C [Rifampicin]	0.0429 ± 0.0015	0.0442 ± 0.003	0.04117 ± 0.00021	0.0444 ± 0.0018	0.04127 ± 0.00012	0.043 ± 0.0014	0.0643 ± 0.011	0.0572 ± 0.0093	0.106 ± 0.094	0.0504 ± 0.00072	0.0557 ± 0.00079	0.0524 ± 0.00092
COC(=O)Nc1nc2cc(C(=O)c3ccc(F)cc3)ccc2[nH]1 [Flubendazol]	0.249 ± 0.026	0.307 ± 0.032	0.2591 ± 0.00086	0.197 ± 0.028	0.191 ± 0.0051	0.141 ± 0.0081	0.43 ± 0.019	0.491 ± 0.029	0.2 ± 0.01	0.231 ± 0.03	0.414 ± 0.018	0.435 ± 0.011
CCC(=O)O[C@]1(C(=O)SCF)[C@H](C)C[C@H]2[C@@H]3C[C@H](F)C4=CC(=O)C=C[C@]4(C)[C@@]3(F)[C@@H](O)C[C@@]21C [Fluticasone propionate]	0.233 ± 0.0036	0.29 ± 0.013	0.274 ± 0.021	0.21 ± 0.012	0.201 ± 0.013	0.149 ± 0.0044	0.258 ± 0.058	0.36 ± 0.046	0.199 ± 0.015	0.239 ± 0.04	0.453 ± 0.01	0.381 ± 0.034
CNCC(O)c1ccc(OC(=O)C(C)(C)C)c(OC(=O)C(C)(C)C)c1 (centres undefined) [Dipivefrin hydrochloride]	0.171 ± 0.01	0.239 ± 0.018	0.255 ± 0.011	0.164 ± 0.016	0.0939 ± 0.0013	0.142 ± 0.004	0.174 ± 0.029	0.269 ± 0.048	0.188 ± 0.023	0.167 ± 0.0099	0.391 ± 0.022	0.19 ± 0.014
CC[C@H](C)[C@H]1O[C@]2(CC[C@@H]1C)C[C@@H]1C[C@@H](CC=C(C)C(O[C@H]3C[C@H](OC)[C@@H](O[C@H]4C[C@H](OC)[C@@H](O)[C@H](C)O4)[C@H](C)O3)[C@@H](C)C=CC=C3CO[C@@H]4[C@H](O)C(C)=C[C@@H](C(=O)O1)[C@]34O)O2 (some centres undefined) [Ivermectin]	0.315 ± 0.013	0.361 ± 0.0096	0.291 ± 0.0046	0.393 ± 0.048	0.209 ± 0.0085	0.222 ± 0.0088	0.343 ± 0.072	0.318 ± 0.13	0.281 ± 0.035	0.28 ± 0.041	0.473 ± 0.046	0.409 ± 0.038
CO[C@H]1C[C@H](O[C@H]2[C@H](C)[C@@H](O[C@@H]3O[C@H](C)C[C@H](N(C)C)[C@H]3OC(C)=O)[C@@H](C)C[C@@]3(CO3)C(=O)[C@H](C)[C@@H](OC(C)=O)[C@@H](C)[C@@H](C)OC(=O)[C@@H]2C)O[C@@H](C)[C@@H]1OC(C)=O [Troleandomycin]	0.0738 ± 0.00081	0.0647 ± 0.0085	0.0495 ± 0.0021	0.0702 ± 0.0019	0.04923 ± 0.00025	0.0672 ± 0.00087	0.15 ± 0.012	0.145 ± 0.0075	0.165 ± 0.0054	0.156 ± 0.0093	0.112 ± 0.02	0.0707 ± 0.017
CCOCCn1c(N2CCCN(C)CC2)nc2ccccc21 [Emedastine]	0.223 ± 0.007	0.288 ± 0.0092	0.25 ± 0.0071	0.211 ± 0.052	0.164 ± 0.0048	0.135 ± 0.004	0.291 ± 0.075	0.328 ± 0.058	0.205 ± 0.018	0.211 ± 0.019	0.415 ± 0.012	0.337 ± 0.013
CCCCOc1cc(C(=O)OCCN(CC)CC)ccc1N [Benoxinate hydrochloride]	0.206 ± 0.0046	0.256 ± 0.016	0.25 ± 0.0055	0.177 ± 0.015	0.1482 ± 0.00091	0.143 ± 0.0029	0.27 ± 0.12	0.451 ± 0.059	0.183 ± 0.016	0.21 ± 0.036	0.4124 ± 0.0014	0.33 ± 0.011
O=C(O)c1cn(-c2ccc(F)cc2)c2cc(N3CCNCC3)c(F)cc2c1=O [Sarafloxacin]	0.0422 ± 0.00026	0.0454 ± 0.0031	0.0399 ± 0.0003	0.04133 ± 0.00015	0.0405 ± 0.0013	0.0412 ± 0.0021	0.0475 ± 0.0021	0.047 ± 0.0013	0.0494 ± 0.00055	0.0482 ± 0.00017	0.0545 ± 0.00093	0.0532 ± 0.0002
CN(C)C/C=C(/c1ccc(Br)cc1)c1cccnc1 [Zimelidine dihydrochloride monohydrate]	0.2066 ± 0.0016	0.261 ± 0.0081	0.255 ± 0.028	0.192 ± 0.028	0.153 ± 0.0035	0.134 ± 0.0035	0.237 ± 0.037	0.413 ± 0.022	0.168 ± 0.0086	0.261 ± 0.12	0.397 ± 0.01	0.303 ± 0.028
CN1CCN(c2c(F)cc3c(=O)c(C(=O)O)cn4c3c2SCC4)CC1 [Rufloxacin]	0.04323 ± 0.00015	0.0429 ± 0.001	0.03973 ± 0.00031	0.04207 ± 0.00031	0.03957 ± 0.00025	0.0429 ± 0.0015	0.04973 ± 0.00045	0.0499 ± 0.0012	0.0507 ± 0.00094	0.0509 ± 0.0014	0.0582 ± 0.0019	0.05197 ± 0.00051
N[C@H]1CONC1=O [(S)-(-)-Cycloserine]	0.247 ± 0.0025	0.0382 ± 0.001	0.0389 ± 0.0016	0.217 ± 0.0065	0.188 ± 0.012	0.108 ± 0.0032	0.329 ± 0.034	0.354 ± 0.038	0.211 ± 0.015	0.276 ± 0.051	0.045 ± 0.00044	0.13 ± 0.0078
C=C(CC)C(=O)c1ccc(OCC(=O)O)c(Cl)c1Cl [Ethacrynic acid]	0.0566 ± 0.0011	0.242 ± 0.01	0.244 ± 0.0042	0.2 ± 0.005	0.171 ± 0.0037	0.144 ± 0.0087	0.171 ± 0.057	0.19 ± 0.074	0.18 ± 0.0058	0.181 ± 0.022	0.376 ± 0.0052	0.374 ± 0.017
CCc1cccc2c3c([nH]c12)C(CC)(CC(=O)O)OCC3 (centres undefined) [Etodolac]	0.24 ± 0.0076	0.272 ± 0.0061	0.264 ± 0.01	0.162 ± 0.0052	0.147 ± 0.004	0.1376 ± 0.00061	0.276 ± 0.027	0.267 ± 0.017	0.195 ± 0.0073	0.261 ± 0.033	0.409 ± 0.011	0.264 ± 0.013
